Measurements as given in PubChem BioAssay (NCI).
The panel holds about 83,000 compounds, 20% with a hit somewhere; the sample as a whole holds those more often.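 Negative percent growth values reflect cell death: -40 means 40% of the cells present at the start died, and -100 means all died.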 The source made the active and inactive calls. How the source made its calls: active means growth percent below 10; inactive means the rest.

Each compound was assayed on MDA-MB-468 breast (assay: NCI-60 one-dose screen, 48 h (100 = growth as untreated, 0 = no growth, -100 = all killed)). Details: 10 µM unless noted.

SMILES	growth
CCCCNc1nc(NC(C)(C)C)nc(NC(C)(C)C)n1	78.5% (inactive)
Cc1cccc(NC2=C(Cl)C(=O)c3nc(C)ccc3C2=O)c1	-81.1% (active)
C[C@H]1OCC2(CCN(c3cnc(C(=O)Nc4cc(F)cc5cccnc45)cn3)CC2)[C@H]1N	-4.2% (active)
c1ccc(-c2c(-c3ccccc3)[n+](Cc3ccc4ccccc4c3)cn2Cc2ccc3ccccc3c2)cc1	-85% (active)
C#CCOc1cc(/C=N/Nc2nc(-c3ccc(OC)cc3)cs2)ccc1O	43% (inactive)
CCC1CCc2nc3sc(C(=O)Nc4cccc(C)c4)c(N)c3cc2C1 (stereo unspecified)	44.5% (inactive)
O=S(=O)(c1ccc(NC(=S)NCc2cccnc2)cc1)N1CCCCC1	72.3% (inactive)
C=C(C)[C@@H]1CC[C@]2(CO)CC[C@]3(C)[C@H](CC[C@@H]4[C@@]5(C)CCC(NCCc6ccc(O)cc6)C(C)(C)[C@@H]5CC[C@]43C)[C@@H]12 (stereo partly specified)	-91.7% (active)
CC(=O)/C(=C\c1ccc(Cl)cc1)c1ccccc1	0.454% (active)
Cc1ccc(-c2nn(-c3ccccc3)cc2/C=C/C(=O)c2ccc(NC(=O)CCCCCCC(=O)NO)cc2)cc1	70.9% (inactive)
CCOC(=O)c1c(NS(=O)(=O)c2ccc(C)cc2)sc2c1CCC1(C2)OCCO1	87.6% (inactive)
COc1cc(Cn2c(-c3nonc3N)nc3ccccc32)ccc1C	40.9% (inactive)
O=C(N/N=C/c1c[nH]c2ccccc12)c1cc(-c2ccccc2)on1	94.9% (inactive)
O=c1[nH]ccc2nc(N3CCC(O)CC3)nc(Nc3ccc(N4CCOCC4)cc3)c12	159% (inactive)
Cc1nc(-c2ccccc2)cc2c(O)c(C(=O)N/N=C/Cc3ccccc3)[nH]c(=O)c12	111% (inactive)
CC1=C(C(=O)n2c3ccccc3c3ccccc32)C(c2cccc([N+](=O)[O-])c2)C(C(=O)n2c3ccccc3c3ccccc32)=C(C)N1	118% (inactive)
O=C(NCCc1ccccn1)OCc1nc2nc(Cl)nc(N3CCOCC3)c2[nH]1	24.9% (inactive)
Cc1c(O)cc(-c2cnc(N/N=C\c3ccc(Cl)cc3)s2)c(O)c1C	76% (inactive)

SMILES	growth
COc1ccc(C2CC(c3cccc(Nc4ccncc4)c3)=NN2c2cc(Cl)cc(Cl)c2)cc1 (stereo unspecified)	43.3% (inactive)
Cn1c(=O)c2c(nc(NC3=NS(=O)(=O)c4ccccc43)n2CC(=O)N2CCc3ccccc32)n(C)c1=O	102% (inactive)
Cc1cc(O)cc2c1[C@H]1CC[C@]3(C)[C@@H](O)CC[C@H]3[C@@H]1C=C2	96.8% (inactive)
Cc1c2cnccc2c(C)c2c1c1cc(C#N)ccc1n2C	-46.9% (active)
CC(=O)Nc1ccc(S(=O)(=O)c2ccnc3cc(Cl)ccc23)cc1	9.85% (active)
C[C@@H]1CC[C@@H]2[C@@H]1[C@H](OC(=O)/C=C/c1ccccc1)[C@]1(CCCOCCOCCOCCOC(=O)CCCC[C@@H]3SC[C@@H]4NC(=O)N[C@@H]43)C[C@@H](OC(=O)CO)[C@@]2(C)O1	111% (inactive)
CCOC(=O)c1cnn2c3ccccc3n(S(=O)(=O)c3ccc(OC)cc3)c12	-12.1% (active)
COc1cccc(C2C(C#N)=C(N)Oc3cc4c(cc32)OCO4)c1 (stereo unspecified)	2.26% (active)
Cc1cc(F)cc(NS(=O)(=O)c2ccc(-c3cnc(C4CC4)o3)cc2)c1	-1.16% (active)
O=C(Cc1ccccc1)c1ccc(Cl)cc1	124% (inactive)
Clc1ccc(Cl)c(N=Cc2ccc3c(c2)OCO3)c1	113% (inactive)
CC(=O)O[C@@H]1C(=O)N(c2cnccn2)[C@H]1c1ccccc1[N+](=O)[O-]	-4.17% (active)
COc1ccc2c(c1)c(/C=N/Nc1ccnc3cc(Cl)ccc13)cn2C	-87.3% (active)
CC(C)(C)NCCC(O)c1cc(C(F)(F)F)nc2c(C(F)(F)F)cccc12 (stereo unspecified)	70.9% (inactive)
CC[C@]12C=CCN3CC[C@@]4(c5ccc(OC)cc5N(C)[C@H]4[C@@](O)(C(=O)OC)[C@@H]1OC(=O)CCC(=O)N[C@H](Cc1c[nH]c4ccccc14)C(=O)OC)[C@@H]32	-42.6% [100 µM] (active)
NC(N)=N/N=C(/c1ccccc1)c1ccc(Cl)cc1	39.6% (inactive)
COC1CC(N)C2OC(c3ccccc3)OCC2O1 (stereo unspecified)	109% (inactive)
Nc1nc(-c2ccc(Cl)cc2)nc2c1sc(=S)n2-c1ccccc1	27.3% (inactive)
